Measurements: PubChem BioAssay (EPA / NIEHS)
Results filed as inconclusive are left out. Some structures have more than one record in an assay (separate samples or runs), and their calls can disagree. Active and inactive are the calls of the source. How the source made its calls, unless noted: active means hit-call score of the fitted dose curve at least 0.9, where 1 is the maximum; inconclusive means response in the unintended direction; inactive means score below 0.9.

Legend:
[1] = ATG_FoxO_CIS: Attagene CIS-FACTORIAL HepG2 Assay for human Forkhead box O (FoxO) (AID 2282943; active means hit-call score of the fitted dose curve at least 0.9, where 1 is the maximum; inactive means score below 0.9); conditions: HepG2 Attagene cis-reporter, FoxO element, mRNA; actives raise or lower the signal
Procedure, shortened: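 HepG2 cells transiently transfected with cis-element-driven reporter units report endogenous FoxO activity. After 24 h chemical exposure, reporter mRNA quantified by RT-PCR, fluorescent labeling, HpaI digestion and capillary electrophoresis; bidirectional fit versus DMSO.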

[2] = ATG_GRE_CIS: Attagene CIS-FACTORIAL HepG2 Assay for human Glucocorticoid Response Elements (GRE) (AID 2282947; active means hit-call score of the fitted dose curve at least 0.9, where 1 is the maximum; inactive means score below 0.9); conditions: HepG2 GRE cis-reporter, Attagene multiplex mRNA; actives raise or lower the signal
Procedure, shortened: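 Read-out: fluorescent reporter-transcript fragments separated by capillary electrophoresis after RT-PCR. Transiently transfected HepG2 cells carrying cis-element-driven reporter units were dosed for 24 h; gain or loss of signal fitted against DMSO control.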

[3] = target: Hypoxia-inducible factor 1-alpha (Homo sapiens) (UniProt Q16665); assay: ATG_HIF1a_CIS: Attagene CIS-FACTORIAL HepG2 Assay for human Hypoxia Inducible Factor 1 (HIF1A) (AID 2282951; active means hit-call score of the fitted dose curve at least 0.9, where 1 is the maximum; inactive means score below 0.9); conditions: HepG2 Attagene cis-factorial HIF1a reporter transcription; actives raise or lower the signal
Hypoxia-inducible factor 1-alpha (Homo sapiens), sequence (Q16665 whole entry, looked up): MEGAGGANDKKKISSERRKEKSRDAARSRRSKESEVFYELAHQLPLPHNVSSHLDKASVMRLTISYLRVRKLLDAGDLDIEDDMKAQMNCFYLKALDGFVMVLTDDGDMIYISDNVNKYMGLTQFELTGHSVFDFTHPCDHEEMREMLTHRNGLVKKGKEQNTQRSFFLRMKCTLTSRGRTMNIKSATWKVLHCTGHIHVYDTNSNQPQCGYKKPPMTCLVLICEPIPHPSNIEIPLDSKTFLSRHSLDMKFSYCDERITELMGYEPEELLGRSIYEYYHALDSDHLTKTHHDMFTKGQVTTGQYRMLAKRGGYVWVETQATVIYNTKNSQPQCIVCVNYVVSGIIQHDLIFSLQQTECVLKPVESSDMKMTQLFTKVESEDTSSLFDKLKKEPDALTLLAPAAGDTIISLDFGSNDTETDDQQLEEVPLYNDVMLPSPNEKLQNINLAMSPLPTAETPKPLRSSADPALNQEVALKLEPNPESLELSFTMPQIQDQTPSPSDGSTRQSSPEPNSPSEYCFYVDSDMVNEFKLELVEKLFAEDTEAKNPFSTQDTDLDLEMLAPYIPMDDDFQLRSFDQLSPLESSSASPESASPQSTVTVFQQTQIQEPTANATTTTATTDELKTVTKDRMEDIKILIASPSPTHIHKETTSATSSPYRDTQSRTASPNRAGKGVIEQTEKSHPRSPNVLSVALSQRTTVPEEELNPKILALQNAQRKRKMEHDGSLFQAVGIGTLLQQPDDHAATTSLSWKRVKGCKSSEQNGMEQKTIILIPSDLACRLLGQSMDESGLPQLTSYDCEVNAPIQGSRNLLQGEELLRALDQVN
Procedure, shortened: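 HepG2 cells transiently transfected with multiple cis-regulated reporter transcription units measure endogenous transcription factor activity. After 24 h exposure, reporter mRNA is quantified by RT-PCR with 6-FAM labelling, HpaI digestion and capillary electrophoresis. Bidirectional fitting against DMSO.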

[4] = ATG_PBREM_CIS: Attagene CIS-FACTORIAL HepG2 Assay for human Phenobarbital-responsive Enhancer Module (PBREM) (AID 2282955; active means hit-call score of the fitted dose curve at least 0.9, where 1 is the maximum; inactive means score below 0.9); conditions: HepG2 PBREM cis-reporter, Attagene multiplexed transcription; actives raise or lower the signal
Procedure, shortened: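 HepG2 cells transiently transfected with multiple cis-regulated reporter units measure endogenous transcription factor activity; 24 h compound exposure. Reporter mRNA quantified by RT-PCR, fluorescent labelling, HpaI digestion and capillary electrophoresis; bidirectional fit versus DMSO.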

[5] = ATG_RORE_CIS: Attagene CIS-FACTORIAL HepG2 Assay for human RAR-related Orphan Receptor Element (RORE) (AID 2282959; active means hit-call score of the fitted dose curve at least 0.9, where 1 is the maximum; inactive means score below 0.9); conditions: HepG2 Attagene cis-factorial RORE reporter, mRNA; actives raise or lower the signal
Procedure, shortened: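 HepG2 cells carrying transiently transfected cis-regulated reporter units; RORE-driven reporter mRNA quantified 24 h post-dosing by RT-PCR, 6-FAM primer extension, HpaI digestion and capillary electrophoresis. Bidirectional fit versus DMSO.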

[6] = target: human Peroxisome Proliferator-activated Receptor alpha (PPARa), PPARA (gene 5465) (UniProt Q07869); assay: ATG_PPARa_TRANS: Attagene TRANS-FACTORIAL HepG2 Assay for human Peroxisome Proliferator-activated Receptor alpha (PPARa) (AID 2283001);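 on AC50: potency for gain of reporter signal over DMSO so agonist or activator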
human Peroxisome Proliferator-activated Receptor alpha (PPARa), PPARA (gene 5465), sequence (Q07869 whole entry, looked up, the tested form may be a part): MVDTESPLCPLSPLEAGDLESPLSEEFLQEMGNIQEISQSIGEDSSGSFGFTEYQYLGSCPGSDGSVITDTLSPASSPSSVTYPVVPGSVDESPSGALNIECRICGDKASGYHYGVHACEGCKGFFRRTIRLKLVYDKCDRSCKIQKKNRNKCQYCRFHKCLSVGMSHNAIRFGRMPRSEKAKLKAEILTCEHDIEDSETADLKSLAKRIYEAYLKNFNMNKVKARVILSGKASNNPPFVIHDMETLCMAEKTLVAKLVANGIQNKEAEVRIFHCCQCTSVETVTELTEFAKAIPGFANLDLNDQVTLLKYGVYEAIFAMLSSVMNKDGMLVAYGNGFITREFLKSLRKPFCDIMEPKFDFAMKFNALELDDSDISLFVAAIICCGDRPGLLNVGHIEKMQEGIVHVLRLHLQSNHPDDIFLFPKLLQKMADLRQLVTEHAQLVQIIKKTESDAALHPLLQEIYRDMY
Procedure, shortened: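 Transient HepG2 transfection, GAL4-UAS reporters, NR-Gal4 chimeras; 24 h compound exposure. Readout: reporter transcripts by RT-PCR, 6-FAM primer extension, HpaI digest, capillary electrophoresis. Positive direction vs DMSO baseline.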

[7] = target: Peroxisome proliferator-activated receptor gamma (Homo sapiens) (UniProt P37231); assay: ATG_PPARg_TRANS: Attagene TRANS-FACTORIAL HepG2 Assay for human Peroxisome Proliferator-activated Receptor-gamma (PPARg) (AID 2283007)
Peroxisome proliferator-activated receptor gamma (Homo sapiens), sequence (P37231 whole entry, looked up, the tested form may be a part): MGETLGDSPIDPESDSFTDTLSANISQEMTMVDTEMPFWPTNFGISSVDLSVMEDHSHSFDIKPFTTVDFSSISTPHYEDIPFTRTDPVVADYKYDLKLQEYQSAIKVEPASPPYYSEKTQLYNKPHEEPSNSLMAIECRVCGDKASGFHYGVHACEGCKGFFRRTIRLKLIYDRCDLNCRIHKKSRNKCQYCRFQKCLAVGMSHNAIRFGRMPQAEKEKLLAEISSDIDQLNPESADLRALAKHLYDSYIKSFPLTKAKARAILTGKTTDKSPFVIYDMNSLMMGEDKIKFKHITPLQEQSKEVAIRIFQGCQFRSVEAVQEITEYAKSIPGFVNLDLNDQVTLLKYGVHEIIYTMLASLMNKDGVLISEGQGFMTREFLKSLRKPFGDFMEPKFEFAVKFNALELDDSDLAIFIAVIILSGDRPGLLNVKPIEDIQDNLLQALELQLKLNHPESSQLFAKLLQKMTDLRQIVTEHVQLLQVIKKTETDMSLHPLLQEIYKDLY
Procedure, shortened: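 HepG2 cells are transiently transfected with GAL4-UAS reporter units driven by chimeric NR-Gal4 fusions and dosed for 24 h. Reporter mRNA is quantified by RT-PCR, 6-FAM labelling, HpaI digestion and capillary electrophoresis. Induction is scored against DMSO.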

[8] = target: Nuclear receptor subfamily 1 group I member 2 (Homo sapiens) (UniProt O75469); assay: ATG_PXR_TRANS: Attagene TRANS-FACTORIAL HepG2 Assay for human Pregnane X Receptor (PXR) (AID 2283008)
Nuclear receptor subfamily 1 group I member 2 (Homo sapiens), sequence (O75469 whole entry, looked up, the tested form may be a part): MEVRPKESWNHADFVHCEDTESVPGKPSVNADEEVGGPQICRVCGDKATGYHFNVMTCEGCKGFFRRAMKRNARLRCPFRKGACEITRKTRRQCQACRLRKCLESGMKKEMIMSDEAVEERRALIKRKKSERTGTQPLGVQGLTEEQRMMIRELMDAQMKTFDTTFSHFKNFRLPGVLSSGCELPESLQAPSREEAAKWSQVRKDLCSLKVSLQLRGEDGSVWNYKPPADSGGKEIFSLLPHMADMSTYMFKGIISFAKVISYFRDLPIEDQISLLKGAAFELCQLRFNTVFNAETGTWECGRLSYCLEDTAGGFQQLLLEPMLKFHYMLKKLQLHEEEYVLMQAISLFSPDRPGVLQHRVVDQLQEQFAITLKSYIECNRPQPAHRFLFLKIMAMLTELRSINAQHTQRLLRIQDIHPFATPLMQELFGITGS
Procedure, shortened: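 HepG2 transfected (FuGene 6) with GAL4-UAS reporter units + PXR-Gal4 chimera; dosed 24 h. Total RNA → oligo(dT) RT → PCR → 6-FAM primer extension → HpaI cut → CE. Gain-of-signal vs DMSO.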

[9] = target: Cellular tumor antigen p53 (Homo sapiens) (UniProt P04637); assay: TOX21_p53_BLA_p2_ratio: Tox21 HCT-116 p53 Agonism Beta-lactamase Assay, Ratio, Phase 2 (AID 2283592)
Cellular tumor antigen p53 (Homo sapiens), sequence (P04637 whole entry, looked up): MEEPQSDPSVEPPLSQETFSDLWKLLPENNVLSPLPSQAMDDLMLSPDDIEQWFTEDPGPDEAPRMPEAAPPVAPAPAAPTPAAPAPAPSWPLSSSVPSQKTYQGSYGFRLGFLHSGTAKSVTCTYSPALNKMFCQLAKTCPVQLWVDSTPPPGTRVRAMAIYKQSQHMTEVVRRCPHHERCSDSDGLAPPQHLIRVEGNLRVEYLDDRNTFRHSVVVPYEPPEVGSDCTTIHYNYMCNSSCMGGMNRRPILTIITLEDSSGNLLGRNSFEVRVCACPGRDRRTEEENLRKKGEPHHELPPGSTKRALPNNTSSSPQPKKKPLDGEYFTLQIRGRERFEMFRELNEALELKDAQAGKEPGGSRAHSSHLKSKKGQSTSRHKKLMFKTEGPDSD
Procedure, shortened: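 Cleaved-to-uncleaved substrate ratio (460 vs 530 nm) measured in HCT116 cells with an inducible beta-lactamase reporter linked to p53 activity. Compounds incubated 16 h at 37C before 2 h room-temperature CCF4-AM loading.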

[10] = target: Cellular tumor antigen p53 (Homo sapiens) (UniProt P04637); assay: TOX21_p53_BLA_p5_ratio: Tox21 HCT-116 p53 Agonism Beta-lactamase Assay, Ratio, Phase 5 (AID 2283599)
Procedure, shortened: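 HCT-116 p53-bla cells (4000/well) plated 5 h, dosed with compound (217-fold DMSO dilution) for 16 h at 37 C; CCF4-AM substrate 2 h at room temperature. Activity is the 460/530 nm emission ratio (405 nm excitation), fitted in gain-of-signal direction versus DMSO.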

[11] = ATG_M_19_CIS: Attagene CIS-FACTORIAL HepG2 Assay for M19 Transcription Factor (Internal Marker) (AID 2282939; active means hit-call score of the fitted dose curve at least 0.9, where 1 is the maximum; inactive means score below 0.9); conditions: HepG2 Attagene CIS-FACTORIAL M19 internal marker reporter; actives raise or lower the signal
Procedure, shortened: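 Signals come from fluorescence of labelled reporter-specific PCR fragments resolved by capillary electrophoresis, following 24 h treatment of HepG2 cells transfected with cis-promoter reporter units; activity was fitted in both directions relative to DMSO.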

[12] = target: Heat shock factor protein 1 (Homo sapiens) (UniProt Q00613); assay: ATG_HSE_CIS: Attagene CIS-FACTORIAL HepG2 Assay for human Heat Shock Transcription Factor 1 (HSE) (AID 2282953; active means hit-call score of the fitted dose curve at least 0.9, where 1 is the maximum; inactive means score below 0.9); conditions: HepG2 HSE cis-reporter, Attagene RNA transcription; actives raise or lower the signal
Heat shock factor protein 1 (Homo sapiens), sequence (Q00613 whole entry, looked up, the tested form may be a part): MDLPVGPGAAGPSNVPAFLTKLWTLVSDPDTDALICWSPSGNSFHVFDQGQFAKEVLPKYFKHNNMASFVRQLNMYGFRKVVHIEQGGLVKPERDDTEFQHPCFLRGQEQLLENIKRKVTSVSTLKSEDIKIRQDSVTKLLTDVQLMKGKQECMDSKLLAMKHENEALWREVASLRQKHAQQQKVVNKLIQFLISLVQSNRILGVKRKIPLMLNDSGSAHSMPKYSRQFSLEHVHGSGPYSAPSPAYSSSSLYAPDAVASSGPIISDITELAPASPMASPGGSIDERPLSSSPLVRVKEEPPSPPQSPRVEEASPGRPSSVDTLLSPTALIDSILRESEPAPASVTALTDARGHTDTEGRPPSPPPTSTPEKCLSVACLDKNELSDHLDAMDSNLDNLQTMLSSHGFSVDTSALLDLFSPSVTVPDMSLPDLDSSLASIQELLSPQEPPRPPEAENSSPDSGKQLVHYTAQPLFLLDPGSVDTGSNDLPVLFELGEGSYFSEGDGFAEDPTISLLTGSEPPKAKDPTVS
Procedure, shortened: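 Endogenous transcription factor activity captured via cis-promoter reporter units transfected into HepG2; treatment lasted 24 h. Fluorescence intensity of reporter fragments analysed with bidirectional curve fitting, DMSO baseline.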

[13] = target: Hepatocyte nuclear factor 4-alpha (Homo sapiens) (UniProt P41235); assay: ATG_HNF4a_TRANS: Attagene TRANS-FACTORIAL HepG2 Assay for human Hepatocyte Nuclear Factor 4 alpha (HNF4a) (AID 2282982); conditions: HepG2 HNF4a transactivation reporter, mRNA readout
Hepatocyte nuclear factor 4-alpha (Homo sapiens), sequence (P41235 whole entry, looked up): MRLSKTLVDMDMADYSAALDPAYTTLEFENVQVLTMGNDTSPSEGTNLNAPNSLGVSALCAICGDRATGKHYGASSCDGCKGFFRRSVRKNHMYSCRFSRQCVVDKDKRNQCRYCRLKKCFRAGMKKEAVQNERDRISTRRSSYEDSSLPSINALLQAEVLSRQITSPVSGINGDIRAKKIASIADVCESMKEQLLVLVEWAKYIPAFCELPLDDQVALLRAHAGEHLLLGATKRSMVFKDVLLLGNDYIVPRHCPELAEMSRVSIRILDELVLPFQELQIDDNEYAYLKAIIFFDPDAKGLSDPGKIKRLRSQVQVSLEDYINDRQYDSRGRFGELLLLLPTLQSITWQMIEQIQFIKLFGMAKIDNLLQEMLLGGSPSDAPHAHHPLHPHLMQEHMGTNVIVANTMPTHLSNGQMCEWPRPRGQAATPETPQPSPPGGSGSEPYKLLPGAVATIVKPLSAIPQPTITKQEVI
Procedure, shortened: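 Transient MRTU transfection of HepG2, 24 h dosing. Readout: reporter mRNA via RT-PCR + capillary electrophoresis, fluorescence; activity fit upward relative to DMSO control.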

[14] = ATG_NRF2_ARE_CIS: Attagene CIS-FACTORIAL HepG2 Assay for human Nuclear Factor Erythroid 2 Related Factor 2 (NFR2) response to Antioxidant Response Elements (ARE) (AID 2282992; active means hit-call score of the fitted dose curve at least 0.9, where 1 is the maximum; inactive means score below 0.9;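 on AC50: reporter mRNA level measured by RT-PCR and capillary electrophoresis fluorescence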); conditions: HepG2 Attagene ARE/NRF2 reporter, transcription factor activity; actives raise or lower the signal
Procedure, shortened: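 Endogenous transcription factor activity in human liver HepG2 cells is tracked via a cis-element-driven reporter within a multiplexed set. mRNA induction is read by RT-PCR and capillary electrophoresis after 24 h, with DMSO as baseline.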

[15] = target: Retinoic acid receptor RXR-alpha (Homo sapiens) (UniProt P19793); assay: ATG_RXRa_TRANS: Attagene TRANS-FACTORIAL HepG2 Assay for human Retinoid X Receptor alpha (RXRa) (AID 2283012)
Retinoic acid receptor RXR-alpha (Homo sapiens), sequence (P19793 whole entry, looked up, the tested form may be a part): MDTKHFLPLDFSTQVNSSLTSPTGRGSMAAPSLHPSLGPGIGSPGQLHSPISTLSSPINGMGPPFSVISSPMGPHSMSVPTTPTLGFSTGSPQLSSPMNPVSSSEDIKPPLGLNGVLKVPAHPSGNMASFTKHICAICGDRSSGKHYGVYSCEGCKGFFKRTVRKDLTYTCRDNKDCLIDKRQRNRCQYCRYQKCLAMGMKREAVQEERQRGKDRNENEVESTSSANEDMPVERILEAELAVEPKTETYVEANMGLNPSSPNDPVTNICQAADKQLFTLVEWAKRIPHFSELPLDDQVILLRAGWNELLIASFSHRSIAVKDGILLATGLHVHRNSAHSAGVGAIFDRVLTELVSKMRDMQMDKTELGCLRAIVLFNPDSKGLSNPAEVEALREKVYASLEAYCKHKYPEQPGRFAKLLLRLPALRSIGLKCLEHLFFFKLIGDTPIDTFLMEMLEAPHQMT
Procedure, shortened: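 Read-out: fluorescent reporter-transcript fragments quantified by capillary electrophoresis after RT-PCR. Transiently transfected HepG2 cells carrying GAL4-UAS reporters and NR-GAL4 chimeras were exposed to chemical for 24 h; activity scored as increase over DMSO.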

[16] = target: human Thyroid Receptor alpha (THRa1), THRA (gene 7067) (UniProt P10827); assay: ATG_THRa1_TRANS: Attagene TRANS-FACTORIAL HepG2 Assay for human Thyroid Receptor alpha (THRa1) (AID 2283014)
human Thyroid Receptor alpha (THRa1), THRA (gene 7067), sequence (P10827 whole entry, looked up, the tested form may be a part): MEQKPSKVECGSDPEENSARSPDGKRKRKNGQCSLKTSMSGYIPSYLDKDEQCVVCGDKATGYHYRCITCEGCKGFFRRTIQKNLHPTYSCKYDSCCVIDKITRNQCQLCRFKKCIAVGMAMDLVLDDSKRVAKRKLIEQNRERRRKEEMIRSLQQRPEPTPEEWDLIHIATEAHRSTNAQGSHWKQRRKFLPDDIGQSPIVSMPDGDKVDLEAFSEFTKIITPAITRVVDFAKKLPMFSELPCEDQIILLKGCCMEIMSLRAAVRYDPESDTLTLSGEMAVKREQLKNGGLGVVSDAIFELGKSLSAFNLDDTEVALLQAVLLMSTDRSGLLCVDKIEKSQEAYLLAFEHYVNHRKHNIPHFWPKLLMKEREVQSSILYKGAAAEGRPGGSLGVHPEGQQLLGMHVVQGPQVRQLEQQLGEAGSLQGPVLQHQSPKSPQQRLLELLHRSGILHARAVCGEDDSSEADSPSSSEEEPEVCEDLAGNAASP
Procedure, shortened: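 First, HepG2 cells receive multiple GAL4-UAS reporter units and the chimeric receptor. They are then dosed for 24 h, after which RNA is reverse-transcribed, amplified, labelled, HpaI-cut and sized by capillary electrophoresis; gain relative to DMSO is scored.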

[17] = ATG_M_06_TRANS: Attagene TRANS-FACTORIAL HepG2 Assay for M06 Transcription Factor (Internal Marker) (AID 2282983); conditions: HepG2 Attagene TRANS M06 internal marker reporter;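 further: reporter transcript level by RT-PCR then capillary electrophoresis fluorescence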
Procedure, shortened: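 Human liver HepG2 cells bearing transiently transfected chimeric NR-GAL4 reporter units were treated with chemicals for 24 h. Total RNA was reverse-transcribed, reporter sequences amplified and labelled, then quantified by capillary electrophoresis. Activity was fitted upward relative to DMSO.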

[18] = TOX21_p53_BLA_p5_viability: Viability Assessment in the Tox21 HCT-116 p53 Agonism Beta-lactamase Assay, Phase 5 (AID 2283600)
Procedure, shortened: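 Viability is taken from cellular ATP content, measured by luciferase luminescence in the same wells after the beta-lactamase ratio read. Cells are seeded at 4000 per well and exposed to DMSO-dissolved compounds, diluted 217-fold, for 16 h.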

[19] = target: Cellular tumor antigen p53 (Homo sapiens) (UniProt P04637); assay: TOX21_p53_BLA_p3_ratio: Tox21 HCT-116 p53 Agonism Beta-lactamase Assay, Ratio, Phase 3 (AID 2283596)
Procedure, shortened: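 Cells were seeded at 4000/well, rested 5 h at 37C, then dosed with DMSO compound solutions (217-fold dilution) for 16 h. CCF4-AM substrate was loaded for 2 h at room temperature, and the 460/530 nm emission ratio was fitted for gain of signal versus DMSO.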

[20] = target: Cellular tumor antigen p53 (Homo sapiens) (UniProt P04637); assay: TOX21_p53_BLA_p4_ratio: Tox21 HCT-116 p53 Agonism Beta-lactamase Assay, Ratio, Phase 4 (AID 2283601)
Procedure, shortened: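 HCT-116 p53 beta-lactamase reporter cells (4000/well) preincubated 5 h, then compound (217-fold dilution of DMSO stock) for 16 h at 37C. CCF4-AM substrate added 2 h at room temperature; 460/530 nm emission ratio fitted upward versus DMSO.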

Measured: AC50

CCCCCCC1CCOC1=O (centres undefined)
inactive: [1] | [2] | [3] | [4] | [5] | [6] | [7] | [8] | [9] | [10]

CC(C)C#N
inactive: [11] | [2] | [12] | [4] | [13] | [14] | [6] | [7] | [15] | [16]

C=CCc1ccc(OC(=O)Cc2ccccc2)c(OC)c1
active: [7] 19 µM | [8] 11.8 µM
not listed: [5] | [6] | [10] | [14] | [19] | [20]
inactive: all other assays above

CN1C(=O)CCS(=O)(=O)C1c1ccc(Cl)cc1 (centres undefined)
inactive: [11] | [2] | [12] | [13] | [17] | [14] | [6] | [8] | [16]

CC1CCCC1.[C-]#[O+].[C-]#[O+].[C-]#[O+].[Mn]
not listed: [7] | [13] | [17]
inactive: all other assays above

Oc1cc(Cl)ccc1Cl
not listed: [3] | [4] | [9] | [13] | [16] | [18] | [20]
inactive: all other assays above

CCOC(=O)NC(=S)Nc1ccccc1NC(=S)NC(=O)OCC
active: [14] 5.19 µM | [8] 0.77 µM | [19] 85.4 µM | [10] 77.3 µM | [20] 64 µM
not listed: [4] | [9] | [11] | [15]
inactive: all other assays above

CCC(Br)(CC)C(=O)NC(N)=O
not listed: [1] | [2] | [6] | [7] | [13] | [18] | [19] | [20]
inactive: all other assays above

Nc1ccc(-c2ccc(N)c(N)c2)cc1N
inactive: [11] | [1] | [12] | [13] | [17] | [6] | [7] | [15]
active: [14] 14 µM

O=C(CCl)c1ccccc1
inactive: [11] | [1] | [3] | [12] | [5] | [13] | [17] | [8] | [9] | [19] | [10] | [18] | [20]
active: [2] 8.88 µM | [14] 8.04 µM | [6] 50.2 µM | [7] 16.4 µM | [16] 55.9 µM | [19] 64.3 µM
